For experiment [1], the target named is Cytochrome P450 3A7 (Homo sapiens) (UniProt P24462). The experiment is described as follows: Cytochrome P450 family 3 subfamily A member 7 (CYP3A7) small molecule antagonists: luciferase biochemical qHTS assay (AID 1963596). Further: nearly all actives have a fitted effect of over 40% in size. Further: potency means the concentration at half of the fitted maximal effect. An outline of the steps:
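P450-Glo luminescent assay: CYP3A7 enzyme converts a proluciferin substrate to luciferin, detected by luciferase reagent; light proportional to activity. Compounds in DMSO preincubated 10 min with enzyme-substrate mix at room temperature, then NADPH regeneration added for 1 h.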
For orientation: qHTS replaces the single test concentration by a dilution series.

A short description of experiment [2]: Viability qHTS for spleen associated tyrosine kinase inhibitor (SYKi) naive MV4-11 cells (AID 1963823). Further: nearly all actives have a fitted effect of over 40% in size. Further: potency means the concentration at half of the fitted maximal effect. The gist of the method:
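CellTiter-Glo luminescence, 10 min room-temperature incubation, gave viability. Cells: naive MV4-11 (500/well), treated 72 hr at 37 C, 5% CO2.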

Experiment [3] can be described thus: Viability qHTS for spleen associated tyrosine kinase inhibitor (SYKi) drug resistant MV4-11 cells (AID 1963824). Further: nearly all actives have a fitted effect of over 35% in size. Further: potency means the concentration at half of the fitted maximal effect. The gist of the method: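 SYK inhibitor-resistant MV4-11 AML cells, 500 per well, added to predispensed compounds and incubated 72 hr at 37 C, 5% CO2. Viability measured by CellTiter-Glo luminescence after 10 min at room temperature.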
Experiment [4] is described as follows: Quantitative highthroughput screen to assess conditional lethalithy of NOMO1 cells grown in RPMI1640 with untreated serum (RPMI+s) (AID 1963876). Further: nearly all actives have a fitted effect of over 35% in size. Further: potency means the concentration at half of the fitted maximal effect.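 On Viability: 100% = DMSO wells and 0% = empty wells without cells.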 The gist of the method: (§1)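 Each medium arm—HPLM with 10% dialyzed FBS, or RPMI1640 with 5 mM glucose and 10% untreated or dialyzed FBS—was screened against an 11-point, 3-fold compound titration for 48 h at 37 °C, with CellTiter-Glo luminescence as endpoint.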

Experiment [5] in a line: Quantitative highthroughput screen to assess conditional lethalithy of NOMO1 cells grown in RPMI1640 with dialyzed fetal bovine serum (RPMI+ds) (AID 1963877). Further: nearly all actives have a fitted effect of over 30% in size. Further: potency means the concentration at half of the fitted maximal effect.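 On Viability: series mostly up to about 46 µM; 100% = DMSO control wells and 0% = empty wells.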 The gist of the method: as §1
Experiment [6] can be described thus: Quantitative highthroughput screen to assess conditional lethalithy of NOMO1 cells grown in Human Plasma-Like Medium with dialyzed fetal bovine serum (HPLM+ds) (AID 1963878). Further: nearly all actives have a fitted effect of over 35% in size. Further: potency means the concentration at half of the fitted maximal effect.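 On Viability: 100% = DMSO wells and 0% = empty wells on each plate.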 The gist of the method: as §1
A short description of experiment [7]: Quantitative highthroughput screen to assess conditional lethalithy of P12 Ichikawa cells grown in Human Plasma-Like Medium with dialyzed fetal bovine serum (HPLM+ds) (AID 1963879). Further: nearly all actives have a fitted effect of over 35% in size. Further: potency means the concentration at half of the fitted maximal effect. On Viability: series mostly up to about 46 µM. As to conditions: Potency: viability. An outline of the steps: as §1
A short description of experiment [8]: Quantitative highthroughput screen to assess conditional lethalithy of P12 Ichikawa cells grown in RPMI1640 with untreated serum (RPMI+s) (AID 1963881). The conditions noted are these: Potency: viability. The gist of the method: as §1
Experiment [9] is described as follows: Quantitative highthroughput screen to assess conditional lethalithy of SEM cells grown in Human Plasma-Like Medium with dialyzed fetal bovine serum (HPLM+ds) (AID 1963882). Further: nearly all actives have a fitted effect of over 35% in size. Further: potency means the concentration at half of the fitted maximal effect. On Viability: series mostly up to about 46 µM. The gist of the method:
as §1

The nature of experiment [10]: Quantitative highthroughput screen to assess conditional lethalithy of SEM cells grown in RPMI1640 with unreated serum (RPMI+s) (AID 1963883). Further: nearly all actives have a fitted effect of over 35% in size. Further: potency means the concentration at half of the fitted maximal effect.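 On Viability: 100% = DMSO wells and 0% = empty wells without cells.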 The gist of the method:
as §1

A short description of experiment [11]: Quantitative highthroughput screen to assess conditional lethalithy of SEM cells grown in RPMI1640 with dialyzed fetal bovine serum (RPMI+ds) (AID 1963884). Further: nearly all actives have a fitted effect of over 35% in size. Further: potency means the concentration at half of the fitted maximal effect.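 On Viability: series mostly up to about 46 µM; 100% = DMSO control wells and 0% = empty wells without cells.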 The gist of the method: as §1
A short description of experiment [12]: Cellular viability qHTS for adrenocortical cancer (ACC) cell line SW-13 (AID 1963989).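 Further: cells grown in serum-free medium with ITS supplement; on the % scale 0 is the no-effect control and ±100 the full control effect; nearly all actives have a fitted effect of over 65% in size.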 As to conditions: SW-13 ACC cells viability, CellTiter-Glo, 48 h; activity (max response): active compounds read low. The gist of the method: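 Viability was read as CellTiter-Glo luminescence after 48 h compound treatment (up to 46 uM final) of SW-13 cells grown serum-free; titration curves were fit with a four-parameter logistic model to give IC50 and efficacy.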

Experiment [13] is described as follows: Cellular viability qHTS for adrenocortical cancer (ACC) cell line NCI-H295R (AID 1963990). Further: nearly all actives have a fitted effect of over 60% in size. Further: potency means the concentration at half of the fitted maximal effect. The gist of the method: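 CellTiter-Glo ATP luminescence, read 48 h after compound addition, measured viability of NCI-H295R adrenocortical cells grown serum-free with ITS. Final concentrations spanned up to 46 uM. Data normalized to DMSO and doxorubicin, fitted for IC50 and maximal response.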

A short description of experiment [14]: Quantitative highthroughput screen to assess conditional lethalithy of P12 Ichikawa cells grown in RPMI1640 with dialyzed fetal bovine serum (RPMI+ds) (AID 1963880). The conditions noted are these: Potency: P12-Ichikawa viability. The gist of the method: as §1

SMILES strings stand for the structures. Where “and” joins values, the source holds several entries; their conditions need not be identical. Equal values may be shown once. Inconclusive results are not listed. Unmarked numbers belong to inactive results. Calls of active or inactive are those of the source. The call rests on the fitted dose curve; in most records, active means well fitted curve in the direction sought with a large enough effect; inconclusive means small, poorly fitted or top-dose-only effect, or another doubt; inactive means no such curve, though single readings can be large; an effect the other way counts as inactive or inconclusive. Where a SMILES comes first, the peptide text is derived from it. [ ]: non-standard residue; d: D form. The star is where a group is joined. Sta = CC(C)C[C@H](N)[C@@H](O)CC(=O)O; Isovaleryl = CC(C)CC(=O)*

Cytochrome P450 3A7 (Homo sapiens), sequence (P24462 whole entry, looked up): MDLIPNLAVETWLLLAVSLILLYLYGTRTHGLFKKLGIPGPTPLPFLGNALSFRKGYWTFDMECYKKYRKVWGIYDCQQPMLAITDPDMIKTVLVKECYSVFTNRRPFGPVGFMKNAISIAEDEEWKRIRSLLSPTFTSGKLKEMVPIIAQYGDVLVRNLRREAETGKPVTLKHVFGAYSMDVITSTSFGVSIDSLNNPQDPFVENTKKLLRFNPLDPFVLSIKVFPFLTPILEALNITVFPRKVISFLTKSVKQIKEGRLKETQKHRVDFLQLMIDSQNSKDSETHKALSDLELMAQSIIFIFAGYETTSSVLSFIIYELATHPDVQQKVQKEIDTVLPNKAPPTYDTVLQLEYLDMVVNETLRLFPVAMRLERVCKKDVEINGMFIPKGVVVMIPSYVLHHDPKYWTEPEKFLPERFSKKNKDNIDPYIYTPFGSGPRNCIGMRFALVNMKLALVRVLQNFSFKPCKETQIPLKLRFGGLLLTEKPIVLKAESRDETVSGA

In the case of `Cc1cc(=O)oc2cc(O)ccc12`, the Potency result in [1], in [2], in experiment [3], in experiment [4], in experiment [5] and in [6] was “inactive” throughout. Moreover, the Potency entry in [7], in experiment [8], in [9], in experiment [10], in [11] and in [13] was “inactive” in each case. Moreover, in experiment [12], the activity (max response) is -3.93% and 10.3%.

Turning to `COc1c(N2CCNC(C)C2)c(F)cc2c(=O)c(C(=O)O)cn(C3CC3)c12` (configuration not stated), the Potency entry in [1], in experiment [4], in experiment [5], in [6], in [7] and in [8] was “inactive” throughout. The Potency entry in [13] is “inactive”. Further, the Potency in experiment [2] was 18.6 µM (active); in [3], 14.8 µM (active); in experiment [9], 0.743 µM (active); in experiment [11], 0.662 µM (active). In addition, the activity (max response) in experiment [12] is -4.21% and 1.72%.

Take `Cc1nnc(C(=O)NC(C)(C)c2nc(C(=O)NCc3ccc(F)cc3)c(O)c(=O)n2C)o1`: the Potency entry in experiment [1], in [2], in [3], in experiment [4], in experiment [5] and in experiment [6] was “inactive” in each case. Besides, the Potency entry in [7], in experiment [14], in experiment [8], in [9], in [10] and in [11] was “inactive” throughout. The Potency result in experiment [13] was “inactive”.

Turning to `NC(=O)OCC(COC(N)=O)c1ccccc1`, the Potency result in experiment [1], in experiment [2], in [3], in [4], in experiment [5] and in experiment [6] was “inactive” each time. The Potency entry in experiment [7], in [14], in [8], in experiment [9], in [10] and in [11] was “inactive” each time. Moreover, the Potency entry in experiment [13] was “inactive”. For the same compound, the activity (max response) in [12] is 2.38% and -8.33%.

For `CC(C)CC(=O)N[C@H](C(=O)N[C@H](C(=O)N[C@@H](CC(C)C)[C@@H](O)CC(=O)N[C@@H](C)C(=O)N[C@@H](CC(C)C)[C@@H](O)CC(=O)O)C(C)C)C(C)C` (Isovaleryl-VV[Sta]A[Sta]-OH), the Potency result in [1], in experiment [2], in experiment [3], in experiment [4], in experiment [5] and in [6] was “inactive” in each case. Further, the Potency result in [14], in [8] and in experiment [13] was “inactive” in each case. In experiment [12], the activity (max response) was 4.2% and -6.21%.

As to `Cc1cn([C@H]2C=C[C@@H](CO)O2)c(=O)[nH]c1=O`, the Potency entry in experiment [1], in experiment [2], in experiment [3], in experiment [4], in [5] and in experiment [6] was “inactive” throughout. The Potency entry in experiment [7], in experiment [14], in experiment [8], in experiment [9], in [10] and in experiment [13] was “inactive” each time.

As for `NCCCCCC(=O)O`, the Potency result in [1], in [2], in experiment [3], in [4], in experiment [5] and in experiment [6] was “inactive” each time. For the same compound, the Potency result in [7], in [14], in experiment [8], in experiment [10] and in [13] was “inactive” throughout. The activity (max response) in [12] is 12.2% and -16.4%.

As to `CCN1C[C@H](C)n2c(c(O)c3c(=O)n(Cc4ccc(F)c(Cl)c4)nc(C(=O)NC)c32)C1=O`, the Potency entry in experiment [1], in experiment [2], in experiment [3], in experiment [14], in experiment [8] and in experiment [9] was “inactive” in each case. The Potency entry in [10] and in [11] was “inactive” each time. Further, the values for the Potency in experiment [4], in experiment [5] and in experiment [6] were 23.5 µM (active), 16.6 µM (active) and 16.6 µM (active), respectively.

In the case of `O=C1CCC(N2C(=O)c3ccccc3C2=O)C(=O)N1` (configuration not stated), the Potency entry in experiment [1], in experiment [2], in experiment [3], in [4], in experiment [5] and in experiment [6] was “inactive” throughout. For the same compound, the Potency entry in experiment [7], in experiment [14], in [8], in experiment [9] and in [11] was “inactive” each time. In addition, the activity (max response) in experiment [12] was 13.3% and -15.2%.

Turning to `CCC(C)(Oc1ccc(C2(c3ccc(OC(C)(CC)C(=O)O)cc3)CCCCC2)cc1)C(=O)O` (configuration not stated), the Potency result in [1], in experiment [2], in experiment [3], in experiment [4], in experiment [5] and in [6] was “inactive” throughout. In addition, the Potency result in experiment [7], in experiment [14], in experiment [8], in experiment [9], in [10] and in experiment [11] was “inactive” each time. In experiment [13], the Potency entry is “inactive”. Moreover, in experiment [12], the activity (max response) was -4.64% and -4.83%.

As to `Clc1ccc(C2(c3ccc(-c4cn[nH]c4)cc3)CCNCC2)cc1`, the Potency in experiment [1] is 12.6 µM (active); in [2] it was 2.31 µM (active) and 2.63 µM (active); in [3] it was 5.17 µM (active) and 7.42 µM (active); in experiment [4], 14.8 µM (active); in experiment [5], 4.18 µM (active); in experiment [6] it was 3.32 µM (active). In addition, the Potency in experiment [7] is 5.26 µM (active); in [10] it was 9.35 µM (active); in [13] it was 15.8 µM (active).

With `CNC1CCCN(c2c(F)cc3c(=O)c(C(=O)O)cn(C4CC4)c3c2OC)C1` (configuration not stated), the Potency entry in experiment [1], in experiment [2], in experiment [3], in experiment [4], in experiment [5] and in experiment [6] was “inactive” in each case. Besides, the Potency result in [7], in experiment [14], in [8], in [9], in experiment [10] and in [11] was “inactive” throughout. In addition, the Potency entry in [13] is “inactive”. Moreover, in [12], the activity (max response) was 2.01% and 5.57%.

Take `OC[C@H]1O[C@@H](OCCc2ccc(O)cc2)[C@H](O)[C@@H](O)[C@H]1O`: the Potency entry in [1], in [2], in [3], in experiment [4], in experiment [5] and in experiment [6] was “inactive” in each case. Also, the Potency result in experiment [7], in experiment [14], in experiment [8], in [9] and in experiment [11] was “inactive” in each case. For the same compound, the activity (max response) in [12] was -16.3%.

As for `O=c1[nH]c(-c2ccc(C(F)(F)F)cc2)nc2c1CSCC2`, the Potency entry in [1], in [3], in [4], in experiment [5], in experiment [6] and in [7] was “inactive” in each case. For the same compound, the Potency entry in [14], in experiment [8], in experiment [9], in experiment [10], in [11] and in experiment [13] was “inactive” each time. For the same compound, the Potency in experiment [2] is 2.35 µM (active). Moreover, in [12], the activity (max response) is -10.8%.

The record behind these values is PubChem BioAssay (NCATS).
